Reference: PubChem BioAssay
Calls of active or inactive are those of the source. How the calls were made is not given here.

target: Pantothenate synthetase (Mycobacterium tuberculosis (strain ATCC 25618 / H37Rv)) (UniProt P9WIL5); experiment: Recombinant Mtb pantothenate synthetase (PanC) inhibitors, coupled enzyme, confirmatory (AID 375); conditions: coupled enzyme assay; at 10 µM, hits give high values;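 further: 0% = full reaction with vehicle and 100% = no enzyme background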
Sequence (P9WIL5 whole entry, looked up): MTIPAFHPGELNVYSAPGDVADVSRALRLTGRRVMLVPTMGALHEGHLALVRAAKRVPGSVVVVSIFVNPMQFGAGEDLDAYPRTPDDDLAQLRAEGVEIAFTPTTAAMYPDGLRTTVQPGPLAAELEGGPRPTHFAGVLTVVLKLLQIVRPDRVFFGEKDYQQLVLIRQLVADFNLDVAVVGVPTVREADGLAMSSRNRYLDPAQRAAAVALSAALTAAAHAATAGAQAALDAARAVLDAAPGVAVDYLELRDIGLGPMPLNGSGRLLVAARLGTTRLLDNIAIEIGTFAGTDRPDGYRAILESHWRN

Compound	inhibition
O=C1CN=C(Nc2cccc(C(F)(F)F)c2)N1C1CCCC1	0% (inactive)
N#CC1=C(N)SC(N)=C(C#N)C1CCc1ccccc1	8% (inactive)
S=C(c1cccs1)N1CCCC1	0% (inactive)
O=C(CN(c1ccccc1)S(=O)(=O)c1ccccc1)N1CCN(Cc2ccc3c(c2)OCO3)CC1	0% (inactive)
N#Cc1c(N)nc2c(c1-c1ccncc1)CCCCC2	8% (inactive)
COc1cccc(OC)c1C(=O)Nc1ccccc1N1CCCC1	2% (inactive)
Cc1ccc(-c2nnnn2CS(=O)(=O)c2ccccc2)cc1	0% (inactive)
COC(=O)c1ccc2c(=O)n(CC3CCCO3)c(=S)[nH]c2c1 (stereo not given)	0% (inactive)
Cc1cc(C)nc(N2CCCC(C(=O)Nc3nc4ccc(S(C)(=O)=O)cc4s3)C2)n1 (stereo not given)	4% (inactive)
CCOC(=O)C1CCN(S(=O)(=O)c2cc(Cl)c(C)cc2OC)CC1	4% (inactive)
O=C1CC(Cc2ccccc2)C(=O)N1CCc1ccc2c(c1)OCO2 (stereo not given)	3% (inactive)
CC(C)Cn1c(N)c(C(=O)NCCN2CCOCC2)c2nc3ccccc3nc21	0% (inactive)
CN(C)C(=O)CN(C)S(=O)(=O)c1ccc(Cl)cc1	0% (inactive)
Cc1cccc(NC(=O)CC2NC3CCCCC3NC2=O)c1 (stereo not given)	0% (inactive)
CCOc1ccc(N(CC(=O)Nc2ccc(F)c(F)c2)S(=O)(=O)c2c(C)noc2C)cc1	4% (inactive)
CCC(CC)C(=O)NCCc1cc2ccc(C)cc2[nH]c1=O	0% (inactive)
CCN(c1ccc(OC)cc1)S(=O)(=O)c1ccc2c(c1)CCN2C(=O)CCC(=O)O	0% (inactive)
Cc1ccccc1NC(=O)CSc1nnc(Cc2cccn2C)n1-c1ccc(F)cc1	0% (inactive)
COc1ccc(C2c3sc(=O)[nH]c3SC3C4CCC(C4)C23)cc1 (stereo not given)	7% (inactive)
O=C(Nc1ccccc1)c1cnc2n(c1=O)CCS2	0% (inactive)

Compound	inhibition
CC(C)(C)C1=Nn2c(nnc2-c2n[nH]c3c2CCC3)SC1	8% (inactive)
O=C1CC(Sc2nnc(-c3ccccc3)o2)C(=O)N1c1ccccc1 (stereo not given)	0% (inactive)
CCCS(=O)(=O)C(=C1Nc2ccccc2N1)S(=O)(=O)CCC	1% (inactive)
c1cn(CC2(Cn3ccnc3)COC2)cn1	1% (inactive)
O=C(CN1C(=O)C2CC=C(Cl)CC2C1=O)Nc1ccc(C(=O)O)cc1 (stereo not given)	0% (inactive)
CSc1nnc2n(CCc3ccccc3)c(=O)c3c4c(sc3n12)CCCC4	2% (inactive)
CCSc1nc2c(c(=O)n(C)c(=O)n2C)n1Cc1ccc(Cl)cc1	4% (inactive)
CCOC(=O)N1CCC(O)(c2cc(C)c(C)cc2C)CC1	3% (inactive)
COc1ccc(N2CCN(C(c3cccc(OC)c3OC)c3nnnn3C3CCCC3)CC2)cc1 (stereo not given)	0% (inactive)
Cn1c(=O)[nH]c(=O)c2c1nc(N1CCCCCC1)n2CCCSc1nc2ccccc2o1	8% (inactive)
Cc1nn(C)cc1/C=N/O	0% (inactive)
Oc1cnc2ccccc2c1CN1CCOCC1	4% (inactive)
CCn1c(SCc2cccc(C(F)(F)F)c2)nnc1-c1ccco1	0% (inactive)
Nc1nc2ccccc2n1C(=O)CCc1ccccc1	0% (inactive)
CC1CCN(S(=O)(=O)c2ccc(S(=O)(=O)NCC(=O)C(C)(C)C)cc2)CC1	2% (inactive)
O=C(CCSc1nnc(-c2ccncc2)o1)Nc1ccccc1	0% (inactive)
O=C(c1ccco1)N1CCN(C2=NS(=O)(=O)c3ccccc32)CC1	0% (inactive)
CNC[C@H](O)c1cccc(O)c1	0% (inactive)
FC(F)(F)c1ccc(Sc2nnc(-c3cccs3)n2CC2CCCO2)nc1 (stereo not given)	0% (inactive)
CS(=O)(=O)N1CCN(c2ccccc2NC(=O)c2cccs2)CC1	2% (inactive)
